From PubChem BioAssay (EPA / NIEHS) come the findings set out here.

Where “and” joins values, the source holds several entries; their conditions need not be identical. Identical values can stand only once. The source holds several records for some structures; these can differ, active in one and inactive in another. Calls of active or inactive are those of the source. Rule for the calls: active = hit-call score of the fitted dose curve at least 0.9, where 1 is the maximum; inactive = score below 0.9.

Read-out in the experiment: Monokine induced gamma interferon (MIG), CXCL9 (gene 4283)
Briefly: BSK_KF3CT_MIG: BioMAP Diversity Plus: KF3CT Assay for Monokine induced gamma interferon (MIG) Biomarker Activity (AID 2284248). The settings on record: primary human keratinocytes with fibroblasts. As for the experimental part:
BSK_KF3CT is a cell-based, multiplexed-readout assay that uses keratinocytes and foreskin fibroblasts, a human skin primary cell co-culture, with measurements taken at 24 hours after chemical dosing in a 96-well plate.BSK_KF3CT_MIG is an assay component measured in the BSK_KF3CT assay. It measures MIG antibody related to regulation of gene expression using ELISA technology.Data from the assay component BSK_KF3CT_MIG was analyzed at the endpoint, BSK_KF3CT_MIG, in the positive analysis fitting direction relative to DMSO as the negative control and baseline of activity. Using a type of binding reporter, gain or loss-of-signal activity can be used to understand protein changes. To generalize the intended target to other relatable targets, this assay endpoint is annotated to the 'cytokine' intended target family, where the subfamily is 'chemotactic factor'.
The levels of cell surface (or secreted, indicated by the prefix "s") biomarker endpoints were measured by ELISA. Overt cytotoxicity to cells in confluent adherent cultures (all systems other than the BT system) was assessed by measuring total protein levels using sulforhodamine B (SRB) staining in parallel cultures at the time of biomarker measurements, indicated as SRB endpoints. For proliferation assays for adherent cell types, individual cell types are cultured at sub-confluence and relative cell numbers quantified by SRB staining at time points optimized for each system (48 h: 3C and CASM3C systems; 72 h: BT and HDF3CGF systems; 96 h: SAg system). SRB was performed by staining cells with 0.1% SRB after fixation with 10% TCA and reading wells at 560 nm.Viability and proliferation of PBMC (T cells) was quantified by Alamar Blue reduction for the SAg and BT systems. For PBMC viability (referred to as PBMC Cytotoxicity within the assay endpoint names), cells were plated (75,000/well in a 96-well plate) and then chemical samples added for 1 h before addition of activators, SEB and TSST-1 (20 ng/mL final concentration each). Cells were incubated for 90 h. Then, Alamar Blue (20 uL/well) (Invitrogen, Cat DAL1100) was added for 6 h, and the plates were read with a fluorescence microplate reader at 546/580 nm (excitation/emission). For PBMC proliferation, cells were plated and activated as above but incubated for only 16 h prior to addition of Alamar Blue. Plates were read after 6 h.
Consider `O=C1CCCN1CCO`, for which the result was inactive.

`CCOC(=O)c1ccccc1C(=C1C=C(Br)C(=O)C(Br)=C1)c1cc(Br)c(O)c(Br)c1`: the AC50 (in general, the concentration at which the activity in the assay is half-maximal) is 4.3 µM (active) and 3.96 µM (active).

As to `C=C[Si](OC(C)=O)(OC(C)=O)OC(C)=O`, the result was inactive.

Consider `CN1C(=O)N(C)C(O)C1O` (stereo not given), for which the outcome was inactive.

Take `CCCCC(CC)COCC1CO1` (stereo not given): the outcome was inactive.

Turning to `CO[Si](OC)(OC)c1ccccc1`, the outcome was inactive.

For the compound `CCO[Si](C)(OCC)OCC`, the outcome was inactive.

In the case of `Nc1ccc(N)c(Cl)c1`, the result was inactive and the AC50 is 12.3 µM (active).

On to `O=C(c1ccc(O)cc1)c1ccc(O)cc1O`, for which the outcome was inactive.
